An excerpt weighted towards active compounds, which were near 7.3% of everything screened.
FLuc counter = qHTS profiling assay for firefly luciferase inhibitor/activator using purifed enzyme and Km concentrations of substrates (counterscreen for miR-21 project); Luciferin 4-monooxygenase (Photinus pyralis), P08659; purified FLuc, Km substrates, luminescence inhibition; Potency, µM (top dose mostly 57.5 µM), for the others: top-dose activity change, negative = inhibition, usual class: inhibitors; 6.9% of 360,000 active; AID 588342, 2011;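 also: plate controls were vehicle for no effect and reference inhibitor for full effect; nearly all actives have a fitted effect of over 55% in size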
Target sequence (P08659 whole entry, looked up): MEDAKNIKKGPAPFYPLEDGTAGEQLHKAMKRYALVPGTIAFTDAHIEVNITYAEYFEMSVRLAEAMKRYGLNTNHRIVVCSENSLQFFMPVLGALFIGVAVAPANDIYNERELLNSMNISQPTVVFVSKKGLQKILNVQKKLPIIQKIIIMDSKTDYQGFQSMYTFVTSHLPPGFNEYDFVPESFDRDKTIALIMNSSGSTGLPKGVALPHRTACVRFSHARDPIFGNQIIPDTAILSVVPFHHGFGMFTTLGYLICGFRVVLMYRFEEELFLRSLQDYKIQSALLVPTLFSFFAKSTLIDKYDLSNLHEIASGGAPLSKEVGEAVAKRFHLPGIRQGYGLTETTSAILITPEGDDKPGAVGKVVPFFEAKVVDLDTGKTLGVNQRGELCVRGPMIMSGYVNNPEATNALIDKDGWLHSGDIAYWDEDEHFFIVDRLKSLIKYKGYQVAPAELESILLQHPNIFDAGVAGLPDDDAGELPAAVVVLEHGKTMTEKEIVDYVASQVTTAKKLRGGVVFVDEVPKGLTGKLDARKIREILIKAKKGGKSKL
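Purified P. pyralis luciferase, 10 nM final, with Km-level 10 uM D-luciferin and 10 uM ATP in 50 mM Tris acetate pH 7.5, 10 mM Mg acetate, 0.01% Tween-20, 0.05% BSA; 6-point qHTS titration about 60 µM downward; luminescence read.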
SMN2 splice up = qHTS Assay for Enhancers of SMN2 Splice Variant Expression | 2.8% of 210,000 active | HEK293 SMN2-luciferase splicing reporter, luminescence, 30-36 h | AID 1458, 2008 | Potency, µM (titrated, usually from 46.1 µM), for inactives: at the top dose activity change, positive = activation, most hits filed as activators; also: % of control where 0% means no effect; nearly all actives have a fitted effect of over 55% in size
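HEK293 cells carry an SMN2 minigene-luciferase reporter in which exon 7 inclusion puts luciferase in frame. Cells were seeded at 2000 cells/well, attached for 10-12 hours, then exposed to compounds for 30-36 hours at 37C before ONE-Glo luminescence.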
Rab9 prom act = qHTS Assay for Rab9 Promoter Activators; Huh7 Rab9 promoter-luciferase reporter, luminescence, 24 h; Potency, µM (top dose mostly 9.22 µM), for inactives: at the top dose activation, negative = inhibition, usual class: activators; 2.8% of 320,000 active; also: % of control where 0% means no effect; nearly all actives have a fitted effect of over 60% in size
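Quantitative HTS format; Huh7 Rab9-luciferase reporter cells (1500/well) receive compound 2 h post-plating, incubate 24 h at 37 °C, then get luciferase reagent for 10 min before luminescence reading.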
ELG1 genotoxic = qHTS screen for small molecules that induce genotoxicity in human embryonic kidney (HEK293T) cells expressing luciferase-tagged ELG1 | HEK293T ELG1-luciferase reporter, luminescence, 16 h | Potency, µM (top dose mostly 46 µM), for the others: at the top dose activity change, positive = activation, actives largely listed as activators | 1.3% of 330,000 active; also: % of control where 0% means no effect; nearly all actives have a fitted effect of over 60% in size
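ELG1-luciferase HEK293T cells, 2,000/well; compound pinned in; 16 hr, 37 °C, 5% CO2; ONE-Glo, 30 min RT; luminescence on CCD imager.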
NPC1 promoter act = qHTS Assay for NPC1 Promoter Activators; Huh7 NPC1 promoter luciferase reporter, 24 h; Potency, µM (highest dose often 9.22 µM), inactives show at the top dose activation, most hits filed as activators; 2.4% of 320,000 active; AID 485313, 2010; also: % of control where 0% means no effect; nearly all actives have a fitted effect of over 60% in size
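In 1536-well qHTS, Huh7 cells harboring an NPC1 promoter–luciferase construct received compound for 24 h; activation was quantified by luminescence following luciferase reagent addition.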
p53 reactivator = qHTS assay for re-activators of p53 using a Luc reporter; H1299 p53-A138V BP100-luciferase reporter, luminescence, 24 h; Potency, µM (series often up to 92.2 µM), inactives show at the top dose activity change, positive = activation, usual class: activators; 0.063% of 320,000 active; AID 504706, 2011; also: % of control where 0% means no effect; nearly all actives have a fitted effect of over 45% in size
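p53-null H1299 cells stably carrying temperature-sensitive p53-A138V and a BP100-luciferase reporter were pinned with compounds (4-point, 1:5 series) and held 24 hrs at 37 deg C. Luminescence was read 10 min after detection reagent.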
The depositor's hits bear a star; ? = inconclusive; / = no result given; [ ] = dose if it differs, or a comment. Calls follow the shape of the dose curve; as a rule, active = well fitted curve in the direction sought with a large enough effect; inconclusive = small, poorly fitted or top-dose-only effect, or another doubt; inactive = no such curve, though single readings can be large; an effect the other way counts as inactive or inconclusive. Potency is read from the fitted curve at half-maximal effect.

SMILES	FLuc counter	SMN2 splice up	Rab9 prom act	ELG1 genotoxic	NPC1 promoter act	p53 reactivator
CC#CCOC(=O)c1c(C)nc2sc3c(c2c1N)CCC(O)C3 (centres undefined)	?	-59%	-24%[46.1 µM]	16µM*	-10%[46.1 µM]	7%
O=C(NCCSc1ccc(Br)cc1)c1ccccc1	-11%	-4%	1%	1%	-2%	-1%
CC(=O)N1CCc2c(sc3c2c(=O)n(-c2cc(Cl)ccc2C)c(=O)n3C)C1	-6%	3%	/	/	/	/
CC(=O)c1cccc(NC(=O)c2nc3ccccc3n(C)c2=O)c1	3.8µM*	23%	/	/	/	/
N#C/C(=C\N1CCOCC1)c1ccccc1	-1%	-20%	0%	-2%	-3%	6%
CC(C)Oc1ccc(CNC(=O)C2CCN(C(=O)N3CCOc4ccc(Cl)cc43)CC2)cc1	-12%	/	/	/	/	/
O=C(Nc1ccc(F)cc1)Nc1ccccc1F	7.6µM*	16µM*	1.4µM*	?	2.5µM*	?
CC1CCCN(c2csc3ccccc3c2=O)C1 (centres undefined)	8.5µM*	/	/	/	/	/
Cc1ccc(NC(=S)N2CCCC2)cc1Cl	-16%	/	6%	16%	12%	-1%
O=C(O)c1cccc(NC(=O)c2cn(-c3ccccc3)nc2-c2ccncc2)c1	17µM*	-3%	-3%	-4%	-1%	2%
O=C(Nc1cccc(NC(=O)c2cccs2)c1)c1ccc(Br)o1	24µM*	/	4%	-1%	-1%	1%
CCC(=O)Nc1cccc(C(=O)/C=C/c2ccc(F)cc2)c1	15µM*	-62%	-14%	-20%	-4%	-10%
CCNS(=O)(=O)c1ccc(CCC(=O)NCc2ccccc2)cc1	-2%	9%	13%	3%	0%	-6%
Cc1cc2nc(/C=C/c3nc4cc(C)c(C)cc4[nH]3)[nH]c2cc1C	?	/	6%	0%	-3%	4%
O=C(O)CCc1cc(I)c(O)c(I)c1	/	-1%	/	/	/	/
CCOc1ccc2nc(N3CCCC(C(=O)NCc4ccc(C)cc4)C3)sc2c1 (centres undefined)	-19%	16%	/	/	/	/
Brc1ccc(-c2cn3cc(Cc4ccccc4)sc3n2)cc1	0.34µM*	8%	/	/	/	/
CC1CN(c2ncc(/C=N/NC(=O)c3ccccc3O)s2)CC(C)O1 (centres undefined)	?	-4%	19%	-8%	7%	1%
COc1ccc(C(=O)O/N=C(\C)c2cnccn2)cc1	11µM*	7%	-1%	2%	0%	6%
O=C(CSc1ccccc1)Nc1ccc2sccc2c1	?	/	19%	13%	19%	?
Cn1c(=O)c(/C=C/c2ccccc2)nc2ccccc21	2.7µM*	11µM*	3.5µM*	?	?	?
CCOc1ccccc1CNC(=O)c1cccc(NC(=O)c2nsc3ccccc23)c1	6µM*	/	/	/	/	/
CNC(=O)/C(C#N)=C\c1cc(C)n(-c2ccc(N3CCOCC3)cc2)c1C	-2%	/	4%	9%	2%	-2%
Cc1nc(C(C)NC(=O)c2cc(COc3ccc(C)c(C)c3)on2)c(C)s1 (centres undefined)	9.5µM*	/	3.2µM*	?	2.8µM*	?
CCc1ccc2nc(/N=C(\N)NC(=O)c3ccccc3)nc(C)c2c1	6µM*	/	?	4%	23%	1%

High-throughput results from PubChem.
